Vif-APOBEC3G blk = qHTS for Inhibitors of Vif-A3G Interactions: qHTS; 0.076% of 410,000 active; HeLa A3G-eYFP + Vif (tagged APOBEC3G with the HIV-1 protein that degrades it), YFP fluorescence, overnight; Potency, µM (doses to about 46.1 µM), actives largely listed as inhibitors; note: nearly all actives have a fitted effect of over 60% in size
Target sequence (Q9HC16 whole entry, looked up): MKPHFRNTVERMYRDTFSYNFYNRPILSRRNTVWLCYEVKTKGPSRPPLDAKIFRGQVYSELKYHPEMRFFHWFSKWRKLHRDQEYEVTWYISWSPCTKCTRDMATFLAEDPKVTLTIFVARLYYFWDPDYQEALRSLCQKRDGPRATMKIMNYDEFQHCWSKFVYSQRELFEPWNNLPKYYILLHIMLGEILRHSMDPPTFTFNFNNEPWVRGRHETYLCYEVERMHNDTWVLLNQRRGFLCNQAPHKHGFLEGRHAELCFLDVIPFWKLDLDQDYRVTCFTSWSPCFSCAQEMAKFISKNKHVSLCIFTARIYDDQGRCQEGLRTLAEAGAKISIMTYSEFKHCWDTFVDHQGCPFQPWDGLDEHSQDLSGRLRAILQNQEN
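HeLa cells stably expressing Vif and C-terminally eYFP-tagged A3G, seeded overnight at 37 deg C, then exposed to compound by pintool overnight at 37 deg C. Rise in yellow fluorescence (Ex 488/Em 500-530, Acumen) marks blocked Vif-driven A3G degradation.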
TRPML1 ag = qHTS for Agonists of the Human Mucolipin Transient Receptor Potential 1 (TRPML1) | 0.12% of 410,000 active | activation, % (concentration not given with the values) | Mucolipin-1 (Homo sapiens), Q9GZU1 | TRPML1-expressing cells, Ca2+ dye fluorescence, FDSS; in the data active = activation above about 50%; inconclusive = mostly about 30% to 49%
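Tetracycline-induced TRPML1-DL cells are seeded and incubated overnight before loading with a no-wash Ca2+ dye and quencher. Agonist activity is taken from the 110 s fluorescence read following compound pin-transfer on an FDSS, before EC80 54-4 challenge.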
PINK1 expr mod = A Quantitative High throughput Screen to Identify Chemical Modulators of PINK1 Expression; Potency, µM (highest dose often 76.6 µM), actives largely listed as activators; AID 624263, 2012; PINK1 immunofluorescence, high-content cytometry, 24 h; 0.2% of 410,000 active; active = well fitted activation curve with a large enough effect; inconclusive = small, poorly fitted or top-dose-only effect; cell line not stated here; note: nearly all actives have a fitted effect of over 65% in size
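Measures PINK1 amount and localization on or inside mitochondria by immunofluorescence. Stable cells get compounds at 5 concentrations for 24 hours before fixation and staining; CCCP controls included.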
Vif-A3F inh = qHTS for Inhibitors of Vif-A3F Interactions: qHTS; HeLa A3F-eYFP + Vif (tagged APOBEC3F with the HIV-1 protein that degrades it), YFP fluorescence increase; Potency, µM (series often up to 46.1 µM); 0.2% of 390,000 active; AID 602313, 2012; note: nearly all actives have a fitted effect of over 65% in size
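HeLa cells stably expressing A3F-eYFP plus Vif, plated and incubated overnight at 37 deg C, then exposed to compounds overnight at 37 deg C. Blocked degradation read as raised yellow fluorescence (Ex 488/Em 500-530).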
TRPML1 inh = qHTS for Inhibitors of the Human Mucolipin Transient Receptor Potential 1 (TRPML1); TRPML1-inducible cells, Ca2+ dye fluorescence, FDSS; stronger effect = lower value; inhibition of EC80 agonist-evoked calcium signal; Mucolipin-1 (Homo sapiens), Q9GZU1; 0.02% of 390,000 active; activity change, negative = inhibition, % (no concentration beside the values); in the data active = activity change below about -50%; inconclusive = between about -30% and that limit;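 note: stimulus is agonist 54-4 at its EC80 concentration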
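Tet-induced TRPML1-DL cells loaded with Ca8 no-wash calcium dye were read kinetically on FDSS. Compound addition was followed by EC80 agonist 54-4 (4 uM final); inhibition was read over 110 s.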
Large screens that a line does not name were inactive; ! = repeats disagree. Most compounds without a hit are left out; they make up all but 0.52% or so of the library. Unless noted, calls come from the whole dose curve; as a rule, active = well fitted curve in the direction sought with a large enough effect; inconclusive = small, poorly fitted or top-dose-only effect, or another doubt; inactive = no such curve, though single readings can be large; an effect the other way counts as inactive or inconclusive.

CN(C)CCCNc1cc(N2CCN(C3CCCCC3)CC2)c2noc3c2c1C(=O)c1ccccc1-3	Vif-APOBEC3G blk inconclusive, Vif-A3F inh 4.47µM
Cc1ccc2c(c1)NC(=O)CC(c1ccccc1)=N2	none
O=C(Nc1ccc(N2CCOCC2)c(S(=O)(=O)Nc2ccccc2Cl)c1)c1ccccc1	none
COC(=O)c1ccc(CN(c2ccccc2Cl)S(C)(=O)=O)cc1	none
COc1cc(-c2cc(C(=O)Nc3c(Cl)cc(Cl)cc3Cl)c3ccccc3n2)cc(OC)c1OC	none
O=C(Nc1ccc(Cl)cc1)Nc1ccc(N2CCCC2)c(S(=O)(=O)Nc2ccccc2Cl)c1	PINK1 expr mod 2.8µM
CCC(CO)Oc1cc(NC(=O)c2ccc(OC)cc2)c2ncn(C(C)C)c2c1 (centres undefined)	TRPML1 inh -57
Cc1cc(C)c(NC(=O)Cn2c(=O)n(Cc3ccc(C(=O)NCc4ccco4)cc3)c(=O)c3sccc32)c(C)c1	Vif-APOBEC3G blk 8.9µM, Vif-A3F inh inconclusive
COc1ccc(N2C(=O)c3ccccc3NC2c2ccc(OC)c(CSc3ccccn3)c2)cc1 (centres undefined)	PINK1 expr mod 10µM
N#C/C(=C/c1ccc(-c2cccc([N+](=O)[O-])c2)o1)C(=O)Nc1nc(-c2cccs2)cs1	none
Oc1cccc(/C=N/n2c(C3CCCCC3)n[nH]c2=S)c1	none
COc1ccc2cc(C#N)c(SCC(=O)Nc3nonc3C)nc2c1	PINK1 expr mod inconclusive
COc1cccc2c1C(=O)/C(=C\c1ccc(N(C)C)cc1)C2	Vif-APOBEC3G blk inconclusive, TRPML1 ag 62.1 (no result: Vif-A3F inh, TRPML1 inh)
O=Nc1c(O)[nH]c2ccc(F)cc12	none
CCn1c(C(=O)N2CCCC(C(=O)N3CCN(c4ccccc4)CC3)C2)cc2sccc21 (centres undefined)	TRPML1 ag 61, TRPML1 inh inconclusive
Cc1ccc(OCC(=O)N(Cc2ccco2)Cc2ccco2)cc1C	none
N=c1c2c(n(Cc3ccc(Cl)c(Cl)c3)c3c1CCC3)CCCC2	PINK1 expr mod inconclusive
CCOC(=O)c1cc(-c2ccccc2)sc1NC(=S)Nc1cc(C)ccn1	PINK1 expr mod inconclusive, Vif-A3F inh 8.9µM
COc1cc(/C=C2\CC/C(=C\c3ccc(OCCO)c(OC)c3)C2=O)ccc1OCCO	TRPML1 ag 106.9, Vif-A3F inh inconclusive
CCc1ccc(C2C(C#N)=C(N)SC(N)=C2C#N)s1	Vif-APOBEC3G blk inconclusive, Vif-A3F inh 22µM
COc1ccc2nc3ccccc3nc2c1NC(=O)c1ccc(Cl)cc1Cl	Vif-APOBEC3G blk 3.98µM, Vif-A3F inh inconclusive
COc1ccccc1N1CCN(c2ncnc3c2c(-c2ccccc2)cn3-c2cccc(Cl)c2)CC1	none
COc1ccc(Nc2nc3cc(C)ccc3cc2C#N)c(OC)c1	Vif-APOBEC3G blk inconclusive, Vif-A3F inh inconclusive
COc1ccc(C(=O)/C=C/Nc2ccc([N+](=O)[O-])cc2C)cc1OC	Vif-APOBEC3G blk inconclusive, PINK1 expr mod 28µM
Cc1ccc(NC(=S)NNC(=O)c2cccc([N+](=O)[O-])c2)cc1Cl	PINK1 expr mod 35.5µM
O=C(NCC(=O)N1CCN(c2ccccc2)CC1)c1ccc(Cl)cc1	TRPML1 inh -54.5
CCc1ccc(C2C(C#N)=C(N)SC(N)=C2C#N)cc1	Vif-APOBEC3G blk inconclusive, Vif-A3F inh inconclusive
O=C(NC(NNc1ccc([N+](=O)[O-])cc1)(C(F)(F)F)C(F)(F)F)c1ccccc1Cl	none
COc1ccc(-n2cnc3cc(NCc4ccccn4)ccc32)cc1	none
COc1ccc(C(=O)NNC(=S)NC(=O)C(C)(C)C)cc1	TRPML1 ag 51
COC(=O)Cn1c2ccc(Cl)cc2c2nc(C)sc21	none
NC(=O)c1cc[n+](CC(=O)NC(=O)Nc2ccccc2)cc1	none
Cc1ccc(NC(=O)C(C)Sc2nnc(-c3cccnc3)n2-c2ccccc2)cc1 (centres undefined)	none
Cc1ccc(NC(=O)c2ccc(NCCN)c([N+](=O)[O-])c2)cc1	none
C=C[C@@H]1c2ccccc2N(S(=O)(=O)c2ccc(C)cc2)[C@H](c2ccccc2)C1(C#N)C#N	TRPML1 ag 63!

From PubChem
